SW480 rereplic: A quantitative high throughput screen for small molecules that induce DNA re-replication in SW480 colon adenocarcinoma cells; SW480 DNA re-replication, Hoechst DNA content imaging, 48 h; Potency, µM (titrated, usually from 46.1 µM), for inactives: at the highest dose re-replication activation, actives largely listed as activators; 1.8% of 340,000 active; AID 624297, 2012; further: potency means the concentration at half of the fitted maximal effect; % of control where 0% means no effect; nearly all actives have a fitted effect of over 55% in size
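SW480 cells exposed to compounds for 48 hr at 37 C, 5% CO2, then Hoechst-stained 40 min. Nuclear DNA content imaged by fluorescence scanning (405 nm excitation, 500-530 nm emission); re-replication scored as increased high-intensity nuclei.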
Giardia kill: Small Molecules that selectively kill Giardia lamblia: qHTS | Giardia lamblia trophozoite viability | activity change, % at 7.66 µM, hits read low | 0.15% of 340,000 active | AID 540267, 2011; in the data active means activity change below about -80%; inconclusive means between about -30% and that limit;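 further: parasites exposed to compound for two days anaerobically before the ATP read; on the % scale 0 is the no-effect control and ±100 the full control effect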
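Luminescence from cellular ATP indicates surviving trophozoites (100 cells/well) following 48 hrs anaerobic compound treatment at 37 deg C; signal develops 15-30 min at room temperature.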
ASM inhibitor: Inhibitors of Secretory Acid Sphingomyelinase (S-ASM): qHTS; 0.006% of 340,000 active; Sphingomyelin phosphodiesterase (Homo sapiens), P17405; Potency, µM (titrated, usually from 57.5 µM), for inactives: top-dose activity change, negative = inhibition, actives largely listed as inhibitors; placental ASM, HMU-PC fluorogenic substrate, 60 min; further: potency means the concentration at half of the fitted maximal effect
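Fluorescence read-out (Ex 386 nm, Em 447 nm) after stopping the reaction at pH 10. Enzyme: ASM from human placenta; substrate HMU-PC0, 9 uM final; 60 min, 37 °C. Compound preincubation 10 min, ambient temperature.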
KB-3-1 cytotox: qHTS assay for MDR1-selective chemotherapeutics: Primary screen using the parental adenocarcinoma cell KB-3-1 | KB-3-1 viability, CellTiter-Glo ATP luminescence, 72 h | Potency, µM (doses to about 46.1 µM), actives largely listed as cytotoxic | 1.4% of 400,000 active | AID 1347075, 2019; further: potency means the concentration at half of the fitted maximal effect; on the % scale 0 is the no-effect control and ±100 the full control effect; nearly all actives have a fitted effect of over 60% in size
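Screening of KB-3-1 cells (DMEM, 10% FBS, phenol-red free) ran from lowest to highest compound concentration; after 72 h at 37 °C viability was read luminescently and curves fitted.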
MCF10A rereplic: A quantitative high throughput screen for small molecules that induce DNA re-replication in MCF 10a normal breast cells; MCF 10A DNA re-replication, Hoechst nuclear intensity, 48 h; Potency, µM (series often up to 46.1 µM), for the others: at the top dose activity, positive = re-replication, hits mostly activators; 2.9% of 350,000 active; AID 624296, 2012; further: potency means the concentration at half of the fitted maximal effect; % of control where 0% means no effect; nearly all actives have a fitted effect of over 50% in size
KB-V1 cytotox: qHTS assay for MDR1-selective chemotherapeutics: Primary screen using the drug-selected MDR subline cells KB-V1. 3.4% of 400,000 active. AID 1347076, 2019. Potency, µM (doses to about 46.1 µM), usual class: cytotoxic. KB-V1 MDR cells viability, CellTiter-Glo, 72 h; further: potency means the concentration at half of the fitted maximal effect; on the % scale 0 is the no-effect control and ±100 the full control effect; nearly all actives have a fitted effect of over 60% in size
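Cytotoxicity toward P-gp-expressing KB-V1 cells was determined as loss of CellTiter-Glo luminescence after 72 h at 37 degrees C. Compounds were tested in quantitative HTS format across a concentration range, with curves fitted to normalized data.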
Numbers without * were called inactive; i = inactive; ? = inconclusive; . = not tested or not shown; [ ] = another dose, or the depositor's remark. This is a sample that favours compounds with a hit; in the whole collection about 6.9% have one here. Unless noted, the call rests on the fitted dose curve; in most records, active means well fitted curve in the direction sought with a large enough effect; inconclusive means small, poorly fitted or top-dose-only effect, or another doubt; inactive means no such curve, though single readings can be large; an effect the other way counts as inactive or inconclusive.

SMILES	SW480 rereplic	Giardia kill	ASM inhibitor	KB-3-1 cytotox	MCF10A rereplic	KB-V1 cytotox
O=C(Oc1ccc(Cl)c2cccnc12)c1cccc([N+](=O)[O-])c1	.	6	1%	i	3.7µM*	i
COC(=O)c1sccc1S(=O)(=O)N(CC(=O)Nc1ccccc1C)c1ccc(Cl)cc1	.	.	.	i	.	i
CCOC(=O)c1cccc(NS(=O)(=O)c2cc(Br)cc3c2N(C(=O)C2CC2)CC3)c1	.	.	.	21µM*	.	i
CCn1nnc(NC(=O)c2ccc([N+](=O)[O-])o2)n1	?	-103*	5%	?	15µM*	i
CCC(=O)N1CCc2cc(Br)cc(S(=O)(=O)N3CCCC(C(=O)Nc4cccc(F)c4)C3)c21 (configuration not stated)	.	.	.	i	.	i
COc1cc2c(=O)n(Cc3ccccc3)c(=O)n(CC(=O)NCC3CCCO3)c2cc1OC (configuration not stated)	-3%	1	-3%	i	-2%	21µM*
CCc1ccc(Nc2ccc(S(=O)(=O)N3CCOCC3)cc2[N+](=O)[O-])cc1	3%	-3	-9%	i	-9%	23µM*
CCN(CC)S(=O)(=O)c1cccc(C(=O)NCCc2ccccc2)c1	-3%	2	3%	i	4%	9.2µM*
CN(CC(=O)Nc1ccc(S(=O)(=O)N2CCCC2)cc1)Cc1ccc(Cl)cc1Cl	.	12	-3%	i	9%	13µM*
CN1CCN(c2ncnc3c2c(-c2ccccc2)cn3-c2ccc(F)cc2)CC1	?	4	-1%	i	?	i
C=CCc1ccc(OCCOc2cccc3ccc(C)nc23)c(OC)c1	?	-9	-4%	?	12µM*	?
O=[N+]([O-])c1ccc(S(=O)(=O)Nc2nc3ccccc3nc2Nc2ccccc2)cc1	13%	-5	-4%	i	10%	5.2µM*
CC1CCCN(S(=O)(=O)c2ccc(S(=O)(=O)NC(C)c3cccs3)cc2)C1 (configuration not stated)	-4%	7	0%	i	1%	16µM*
COCCCNC(=O)c1ccc(OC)c(OC2CCN(C(C)C)CC2)c1	-18%	0	-1%	i	-4%	i
O=C(Nc1nc(-c2ccccn2)cs1)c1ccco1	4.1µM*	-3	8%	i	?	i
CC(NC(=O)Cn1c(=O)oc2cc(S(=O)(=O)NCc3ccccc3)ccc21)c1ccccc1 (configuration not stated)	.	.	.	i	.	i
Cc1ccc(C2=NN(C(=O)CCl)C(c3ccco3)C2)o1 (configuration not stated)	?	27	3%	?	21µM*	?
O=C([C@@H]1CC=C[C@@H]2CCN(C3CC3)C(=O)[C@@H]21)N1CCOCC1	.	.	.	i	.	i
CCC1=NN(C(=O)c2ccccc2Br)C(O)(c2ccc(Br)cc2)C1 (configuration not stated)	12%	22	-11%	i	12%	i
CCc1nnc(NC(=O)c2ccc(COc3ccc(C)cc3)o2)s1	-3%	18	-3%	i	-1%	i
CCOC(=O)N1CCN(S(=O)(=O)c2ccc3c(c2)SC(C)C(=O)N3)CC1 (configuration not stated)	-4%	1	0%	?	-5%	4.6µM*
COc1ccc(C(=O)NCCS(=O)(=O)N(C)C2CCCCC2)cc1	-2%	-6	4%	i	3%	18µM*
CCOc1ccc(N2C(=O)/C(=C/c3ccccc3)N=C2SC)cc1	7%	-22	13%	i	5.8µM*	i
CC(C)(C)n1nc(-c2ccc(F)cc2)c2c(N)ncnc21	6%	?	-2%	i	6%	i
CN(C)c1ccc(CNC(=O)Cn2c(=O)oc3cc(S(=O)(=O)N4CCCCCC4)ccc32)cc1	.	.	.	i	.	i

Compound activity from PubChem BioAssay.
